Values joined by “and” are separate entries in the source; they are usually repeats but may differ in a detail not shown here. Equal entries are not always repeated. Some structures have more than one record in an assay (separate samples or runs), and their calls can disagree. Active and inactive are the calls of the source. Unless noted, no rule for the calls is given here.

A short description of test [1]: A549 cell viability effects, profiling panel, calcein-AM fluorescence, 48 h, basal (AID 1162). Also: test concentration not given here. As to conditions: higher = more signal.
Test [2] can be described thus: adipocyte viability effects, profiling panel, cell-based, 3T3-L1 adipocytes, calcein-AM fluorescence, 48 h, basal (AID 1163). Also: test concentration not given here. The conditions noted are these: 3T3-L1 adipocytes viability, higher = more signal.
Test [3] can be described thus: HepG2 cell viability effects, profiling panel, calcein-AM fluorescence, 48 h, basal (AID 1164). Also: test concentration not given here. As to conditions: higher = more signal.
Test [4] in a line: MM1S cell viability effects, profiling panel, calcein-AM fluorescence, 48 h, basal (AID 1165).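 Also: viability of MM1S multiple myeloma cells under basal unstimulated conditions; test concentration not given here.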 The conditions noted are these: higher = more signal.
The nature of test [5]: basal RPMI8226 viability, no added stimulus, profiling panel, cell-based, calcein-AM fluorescence, 48 h, PK04 Diversity Set (AID 1166).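 Also: cells grown under basal conditions without added stimulus; test concentration not given here.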 The conditions noted are these: RPMI8226 myeloma viability, higher = more signal.
Test [6] can be described thus: basal HepG2 mitochondrial membrane potential changes, profiling panel, cell-based, JC-1 fluorescence, 24 h, 100 nL compound (AID 1167). Also: test concentration not given here. The conditions noted are these: higher = more signal.
The nature of test [7]: basal 3T3-L1 adipocyte mitochondrial potential changes, profiling panel, cell-based, JC-1 fluorescence, 3T3-L1 adipocytes, 24 h, 100 nL compound (AID 1168). Also: test concentration not given here. The conditions noted are these: JC-1 mitochondrial fluorescence, higher = more signal, called active from +8 up or from −8 down.
The nature of test [8]: basal RPMI8226 mitochondrial membrane potential changes, profiling panel, cell-based, JC-1 fluorescence, 24 h, 100 nL compound (AID 1169). Also: test concentration not given here. As to conditions: RPMI8226 myeloma, JC-1 mitochondrial potential fluorescence, higher = more signal.
Test [9] can be described thus: basal MM1S mitochondrial membrane potential changes, profiling panel, cell-based, JC-1 fluorescence, 24 h, 100 nL compound (AID 1170). Also: test concentration not given here. The conditions noted are these: higher = more signal.
Test [10] can be described thus: A549 lung cancer cell viability effects, profiling panel, resazurin fluorescence, 24 h, PK04 Diversity Set (AID 1171). Also: test concentration not given here. The conditions noted are these: higher = more signal, called active from +8 up or from −8 down. Background: The colour change of resazurin is a common sign of viable cells or microbes.
Test [11] is described as follows: HepG2 liver cancer cell viability effects, profiling panel, resazurin fluorescence, 24 h, PK04 Diversity Set (AID 1172). Also: test concentration not given here. The conditions noted are these: higher = more signal.
Test [12] can be described thus: basal S. cerevisiae growth modulation, no modifier, primary screen, OD600, strain BY4716, 24 h, basal condition (AID 1173). As to conditions: OD600, 24 h, higher = more signal, called active from +8 up or from −8 down.
A short description of test [13]: MM1S myeloma cell viability, profiling panel, resazurin fluorescence, basal, 24 h, PK04 Diversity Set (AID 1174).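 Also: MM1S multiple myeloma cell line; test concentration not given here.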 As to conditions: higher = more signal, called active from +8 up or from −8 down.
For test [14], the target named is Dihydroorotate dehydrogenase (quinone), mitochondrial (Plasmodium falciparum (isolate 3D7)) (UniProt Q08210). The test is described as follows: PfDHODH enzyme inhibitors, primary screen, biochemical, C-terminal His tag, absorbance 600 nm (AID 1175).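 Also: recombinant parasite enzyme with a five histidine tag at its C terminus; test concentration not given here.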 The conditions noted are these: DCIP absorbance 600 nm, higher = more signal, called active from +8 up or from −8 down.
Sequence of Dihydroorotate dehydrogenase (quinone), mitochondrial (Plasmodium falciparum (isolate 3D7)) (Q08210 whole entry, looked up): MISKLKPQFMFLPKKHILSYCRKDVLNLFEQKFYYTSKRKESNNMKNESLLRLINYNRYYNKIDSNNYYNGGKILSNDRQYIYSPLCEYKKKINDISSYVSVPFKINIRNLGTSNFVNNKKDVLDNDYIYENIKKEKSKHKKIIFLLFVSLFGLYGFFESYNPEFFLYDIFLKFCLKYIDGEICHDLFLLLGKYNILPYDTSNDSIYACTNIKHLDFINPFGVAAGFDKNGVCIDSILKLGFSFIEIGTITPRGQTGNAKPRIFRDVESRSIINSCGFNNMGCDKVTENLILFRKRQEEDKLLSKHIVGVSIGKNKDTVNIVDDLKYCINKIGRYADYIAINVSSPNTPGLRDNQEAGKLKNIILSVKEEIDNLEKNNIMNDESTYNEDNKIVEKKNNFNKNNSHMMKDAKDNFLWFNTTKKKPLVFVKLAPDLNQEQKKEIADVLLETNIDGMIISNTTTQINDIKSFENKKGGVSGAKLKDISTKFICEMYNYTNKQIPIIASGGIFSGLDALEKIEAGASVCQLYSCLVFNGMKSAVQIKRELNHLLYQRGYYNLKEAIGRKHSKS

The nature of test [15]: P. aeruginosa biofilm formation inhibitors, primary screen, strain PAO1, LB-PBS medium, absorbance 600 nm (AID 1176). Also: test concentration not given here. As to conditions: P. aeruginosa PAO1 growth/biofilm, A600, 12 h; higher = more signal.
A short description of test [16]: S. cerevisiae RM11-1a growth modifiers, primary screen, strain RM11-1a, OD600, basal, 24 h (AID 1177).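 Also: cultures grown under basal conditions with no added stressor; test concentration not given here.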 As to conditions: OD600, 24 h, higher = more signal, called active from +8 up or from −8 down.
The nature of test [17]: E. coli acrAB mutant growth effects, primary screen, E. coli filamentation inducers, strain DRC39, OD650, 24 h (AID 1178).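 Also: growth measured as culture turbidity by optical density at 650 nm; test concentration not given here.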 As to conditions: higher = more signal, called active from +8 up or from −8 down.
The nature of test [18]: E. coli acrAB mutant growth effects, primary screen, E. coli filamentation inducers, strain DRC39, OD650, 48 h (AID 1179).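 Also: screen aims at cell division blockers that make cells filament.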 As to conditions: E. coli DRC39 delta-acrAB growth, higher = more signal, called active from +8 up or from −8 down.
Test [19] in a line: RPMI8226 myeloma cell viability, profiling panel, resazurin fluorescence, basal, 24 h, PK04 Diversity Set (AID 1180).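 Also: RPMI8826 multiple myeloma cell line at 5000 cells per well; test concentration not given here.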 As to conditions: higher = more signal.
In test [20] the target is E3 ubiquitin-protein ligase XIAP (Homo sapiens) (UniProt P98170). The test is described as follows: XIAP binders, primary screen, biophysical, small-molecule microarray, fluorescence 635 nm (AID 1181).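 Also: score merges 667 nm emission and signal to noise over triplicate slides.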 The conditions noted are these: small-molecule microarray binding, higher = more signal.
Sequence of E3 ubiquitin-protein ligase XIAP (Homo sapiens) (P98170 whole entry, looked up): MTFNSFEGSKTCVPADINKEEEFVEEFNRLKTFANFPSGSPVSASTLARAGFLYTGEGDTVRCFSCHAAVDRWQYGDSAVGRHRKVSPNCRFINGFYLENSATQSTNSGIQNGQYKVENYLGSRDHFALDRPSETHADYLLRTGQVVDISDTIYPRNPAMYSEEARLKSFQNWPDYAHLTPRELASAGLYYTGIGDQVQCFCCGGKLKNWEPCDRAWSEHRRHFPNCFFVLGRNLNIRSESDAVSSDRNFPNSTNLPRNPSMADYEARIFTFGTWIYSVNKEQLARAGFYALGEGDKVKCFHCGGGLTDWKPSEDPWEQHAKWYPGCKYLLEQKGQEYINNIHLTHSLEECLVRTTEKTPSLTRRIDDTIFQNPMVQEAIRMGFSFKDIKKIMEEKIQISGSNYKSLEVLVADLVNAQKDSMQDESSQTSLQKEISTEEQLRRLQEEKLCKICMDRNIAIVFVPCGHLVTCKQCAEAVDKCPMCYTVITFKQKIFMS

As for `COC(=O)C1=C(C)N(Cc2ccccc2)[C@]23O[C@](C(=O)OC)(C(=O)N2[C@@H]1c1ccccc1)[C@H]1C(=O)N(C)C(=O)[C@H]13`, the z-score was 0.395 and 1.67 in test [1]; 1.1 and 0.612 in test [2]; 0.0623 and -0.164 in [3]; 0.639 and 0.0646 in test [4]; -1.44 and 1.16 in test [5]; 0.873 and 0.158 in test [6]. Besides, the z-score was 0.107 (inactive) and 1.13 (inactive) in test [7]; -0.536 and 0.12 in test [8]; 0.551 and -0.416 in test [9]; -0.81 (inactive) and 0.0401 (inactive) in [10]; 0.101 and 1.13 in [11]; -0.974 (inactive) and -1.6 (inactive) in test [12]. The z-score is 0.856 (inactive) and 0.302 (inactive) in test [13]; -1.59 (inactive) in test [15]; 1.09 (inactive) and -0.535 (inactive) in test [16]; -0.34 (inactive) and 0.732 (inactive) in [17]; 0.207 (inactive) and 0.764 (inactive) in test [18]; 0.389 and -0.0962 in [19]. The composite z-score in test [14] was 0.207 (inactive) and 0.467 (inactive); in test [20], 0.072 and 2.05.
For `C=CCN(C(=O)C(c1cccs1)N(C(=O)/C=C\C(=O)O)C(C)(C)CO)C(C)(C)C` (stereo not given), the z-score was 0.923 and 0.435 in test [1]; 0.373 and 0.179 in test [2]; 1.24 and 1.74 in test [3]; 0.151 and 1.58 in test [4]; -0.161 and 0.234 in [5]; 1.04 and 1.38 in test [6]. Further, the z-score in test [7] is 0.19 (inactive) and 0.713 (inactive); in [8], -0.82 and 0.0107; in test [9], 0.0872 and 0.0595; in [10], -0.465 (inactive) and -0.596 (inactive); in [11], -0.432 and -0.115; in test [12], -1.64 (inactive) and -0.838 (inactive). Moreover, the z-score in test [13] was 0.626 (inactive) and 0.391 (inactive); in test [15] it was 0.454 (inactive) and -0.0837 (inactive); in test [16], -1.86 (inactive) and -1.72 (inactive); in [17], 1.97 (inactive) and 0.291 (inactive); in test [18], 2.07 (inactive) and 0.946 (inactive); in test [19], 0.356 and 0.366. Moreover, the composite z-score is -0.98 (inactive) and -0.499 (inactive) in test [14]; -0.0669 and 0.0153 in [20].
In the case of `COC(=O)C1=C2N(Cc3ccccc3)C(C)=C(C(=O)OC)[C@@H](c3ccccc3)N2C(=O)[C@](O)(C(=O)OC)C1`, the z-score in test [1] is -0.104 and 1.11; in [2], 0.387 and -1.41; in test [3], -0.102 and 0.511; in [4], -0.397 and -0.107; in test [5], -1.16 and 0.38; in [6] it was 0.574 and 0.276. In addition, the z-score was -0.0488 (inactive) and -0.394 (inactive) in test [7]; -0.848 and 0.573 in test [8]; 0.127 and 0.0283 in test [9]; 1.83 (inactive) and -0.59 (inactive) in [10]; 1.08 and -0.565 in test [11]; -0.875 (inactive) and -0.828 (inactive) in test [12]. Besides, the z-score in test [13] is 0.7 (inactive) and 0.349 (inactive); in test [15] it was -0.318 (inactive) and 0.216 (inactive); in [16] it was -0.321 (inactive) and 0.0615 (inactive); in [17], 0.0099 (inactive) and -0.163 (inactive); in [18] it was -0.184 (inactive) and -0.224 (inactive); in [19], 1 and -0.272. Moreover, the composite z-score in [14] is 0.268 (inactive) and -0.608 (inactive); in test [20] it was 0.0623 and 0.43.
As to `CCCNC(=O)OC[C@H]1O[C@H](CCON=C(C)CCC(=O)OC[C@H]2O[C@H](C#Cc3ccccc3)C=C[C@@H]2Oc2ccc(C)cc2)C=C[C@@H]1Oc1ccc(OC)cc1`, the z-score is -0.284 in [1]; -0.182 in [2]; -0.433 in test [3]; -0.321 in test [4]; 0.0363 in [5]; 1.38 in test [6]. The z-score was -1.31 (inactive) in [7]; 0.15 in test [8]; -0.435 in test [9]; 0.835 (inactive) in test [10]; 0.462 in test [11]; 0.889 (inactive) in test [12]. The z-score in test [13] is -0.0269 (inactive); in test [15] it was -0.066 (inactive); in test [16], 0.432 (inactive); in [17], 0.715 (inactive); in [18], 0.565 (inactive); in test [19] it was 0.75. The composite z-score was -0.754 (inactive) in test [14] and 0.0408 in test [20].
On to `COC(=O)CC=C[C@@H](C)[C@@H](CO)NS(=O)(=O)c1ccc(C)cc1`, for which the z-score in test [1] was -0.188 and 0.816; in [2], -0.466 and -0.0209; in test [3], -0.252 and 0.461; in test [4], -0.243 and 0.811; in [5], -0.101 and 0.667; in test [6], -0.328 and 0.817. In addition, the z-score in test [7] is -0.0819 (inactive) and -0.161 (inactive); in [8], -0.827 and 0.601; in test [9], -0.0943 and -0.285; in test [10], 0.827 (inactive) and -0.832 (inactive); in test [11], 0.553 and -0.369; in test [12], 0.909 (inactive) and -1.39 (inactive). In addition, the z-score in [13] is 0.0323 (inactive) and -0.548 (inactive); in test [15], 0.013 (inactive) and 0.204 (inactive); in [16], -0.214 (inactive) and -0.162 (inactive); in [17] it was -0.0056 (inactive) and 0.413 (inactive); in [18] it was -0.214 (inactive) and 0.297 (inactive); in [19] it was 0.519 and -0.314. Also, the composite z-score was 0.581 (inactive) and -0.0189 (inactive) in test [14]; -0.275 and 0.0656 in test [20].
Consider `CCOC(=O)[C@@H]1CC=C2CC1C(=O)N1CCC[C@@H]1[C@H]2O[Si](C)(C)C(C)(C)C` (stereo not given in full), for which the z-score in test [1] was -0.366 and -0.566; in [2], -0.0834 and 0.84; in [3] it was -0.45 and -1.76; in test [4], -0.204 and -0.227; in test [5] it was -1.71 and -2.37; in test [6] it was -1.48 and 0.214. The z-score in test [7] was -0.649 (inactive) and 0.192 (inactive); in test [8], -0.0804 and 0.132; in test [9] it was 0.144 and 0.321; in test [10] it was 0.016 (inactive) and 2.5 (inactive); in test [11] it was -0.464 and 1.65; in [12], 0.0163 (inactive) and -8.53 (active). Besides, the z-score in test [13] was -0.226 (inactive) and 1.07 (inactive); in [15], -0.0825 (inactive) and -0.377 (inactive); in test [16], -1.35 (inactive) and 0.069 (inactive); in test [17], 0.03 (inactive) and 0.867 (inactive); in test [18], 0.262 (inactive) and -0.586 (inactive); in [19] it was -0.516 and 0.845. Besides, the composite z-score in test [14] was -0.259 (inactive) and -0.198 (inactive); in [20] it was -0.343 and -0.171.
